Test results published in PubChem BioAssay AID1159580 (chemical genetic matrix, 2015).
Hit rate of the full screen: of about 5,500 compounds, about 2,000 (36%) were called active. About 18% were inconclusive and are not listed. No stated cut-off is given here; in the data, active means normalized growth mostly below about 0.91 (no sharp cut-off); inconclusive means no clear call, values can overlap the other calls; inactive means mostly above about 0.92. The list shows a part of the results.

Experiment: chemical genetic growth profiling, strain panel (AID 1159580);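 further: tested at 20 µM; growth read once vehicle control cultures reached saturation at 30 °C; 1 = growth at the plate median or of vehicle wells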
Conditions: S. cerevisiae deletion strains, growth OD

Measured: normalized growth

CC[C@]1(O)CC2CN(CCc3c([nH]c4ccccc34)[C@@](C(=O)OC)(c3cc4c(cc3OC)N(C)[C@H]3[C@@](O)(C(=O)OC)[C@H](OC(C)=O)[C@]5(CC)C=CCN6CC[C@]43[C@@H]65)C2)C1 (some centres undefined)
inactive: locus YAL021C, strain ccr4, stronger effect = lower value 1 | locus YAL026C, strain drs2, stronger effect = lower value 0.948 | locus YAL030W, strain snc1, stronger effect = lower value 0.985 | locus YBL061C, strain skt5, stronger effect = lower value 0.975 | locus YBR009C, strain hhf1, stronger effect = lower value 0.941 | locus YBR023C, strain chs3, stronger effect = lower value 0.984 | locus YBR171W, strain sec66, stronger effect = lower value 0.959 | locus YBR231C, strain swc5, stronger effect = lower value 0.982 | locus YBR279W, strain paf1, stronger effect = lower value 0.98 | locus YCL011C, strain gbp2, stronger effect = lower value 0.983 | locus YCL016C, strain dcc1, stronger effect = lower value 1.01 | locus YCL061C, strain MRC1, stronger effect = lower value 1.02 | locus YCL069W, strain vba3, stronger effect = lower value 0.969 | locus YCR088W, strain abp1, stronger effect = lower value 0.974 | locus YDL005C, strain med2, stronger effect = lower value 0.972 | locus YDL040C, strain nat1, stronger effect = lower value 0.969 | locus YDR001C, strain nth1, stronger effect = lower value 0.973 | locus YDR069C, strain doa4, stronger effect = lower value 1 | locus YDR137W, strain rgp1, stronger effect = lower value 0.979 | locus YDR159W, strain sac3, stronger effect = lower value 0.928 | locus YDR195W, strain ref2 0.951 | locus YDR297W, strain sur2, stronger effect = lower value 0.975 | locus YDR334W, strain swr1, stronger effect = lower value 0.955 | locus YDR335W, strain msn5, stronger effect = lower value 0.981 | locus YDR392W, strain spt3, stronger effect = lower value 0.859 | locus YEL003W, strain gim4, stronger effect = lower value 0.954 | locus YEL037C, strain rad23, stronger effect = lower value 0.963 | locus YEL061C, strain CIN8 (second series), stronger effect = lower value 0.962 | locus YER015W, strain faa2, stronger effect = lower value 0.961 | locus YER016W, strain bim1, stronger effect = lower value 0.989 | locus YER111C, strain swi4, stronger effect = lower value 0.972 | locus YER155C, strain BEM2 (second series), stronger effect = lower value 0.907 | locus YFR010W, strain ubp6, stronger effect = lower value 0.948 | locus YGL167C, strain pmr1, stronger effect = lower value 0.972 | locus YGL173C, strain kem1, stronger effect = lower value 0.976 | locus YGL227W, strain vid30, stronger effect = lower value 0.947 | locus YGL240W, strain doc1, stronger effect = lower value 0.954 | locus YGL253W, strain hxk2, stronger effect = lower value 1.01 | locus YHR013C, strain ard1, stronger effect = lower value 0.949 | locus YHR027C, strain rpn1, stronger effect = lower value 0.957 | locus YHR030C, strain SLT2, stronger effect = lower value 0.991 | locus YHR079C, strain IRE1, stronger effect = lower value 0.975 | locus YHR142W, strain chs7, stronger effect = lower value 1.02 | locus YJL092W, strain hpr5, stronger effect = lower value 0.973 | locus YJL095W, strain BCK1 (second series), stronger effect = lower value 0.978 | locus YJL095W, strain BCK1, stronger effect = lower value 0.992 | locus YJL115W, strain asf1, stronger effect = lower value 0.956 | locus YJL129C, strain trk1, stronger effect = lower value 0.986 | locus YJL154C, strain vps35, stronger effect = lower value 0.965 | locus YJL164C, strain tpk1, stronger effect = lower value 0.956 | locus YJL166W, strain qcr8, stronger effect = lower value 0.998 | locus YJL187C, strain SWE1, stronger effect = lower value 0.974 | locus YJR066W, strain TOR1, stronger effect = lower value 0.965 | locus YKL160W, strain elf1, stronger effect = lower value 1.05 | locus YKR026C, strain gcn3, stronger effect = lower value 0.975 | locus YKR091W, strain srl3, stronger effect = lower value 0.98 | locus YLL001W, strain dnm1, stronger effect = lower value 1.05 | locus YLL026W, stronger effect = lower value 0.979 | locus YLL041C, strain sdh2, stronger effect = lower value 0.964 | locus YLR027C, strain aat2, stronger effect = lower value 0.987 | locus YLR113W, strain HOG1, stronger effect = lower value 0.955 | locus YLR221C, strain rsa3, stronger effect = lower value 1.04 | locus YLR258W, strain gsy2, stronger effect = lower value 0.979 | locus YLR262C, strain YPT6 (second series), stronger effect = lower value 0.968 | locus YLR320W, strain mms22, stronger effect = lower value 1.04 | locus YLR342W, strain FKS1, stronger effect = lower value 0.977 | locus YLR357W, strain rsc2, stronger effect = lower value 0.974 | locus YLR370C, strain arc18, stronger effect = lower value 0.989 | locus YLR384C, strain iki3, stronger effect = lower value 0.967 | locus YML120C, strain ndi1, stronger effect = lower value 1.01 | locus YMR058W, strain fet3, stronger effect = lower value 0.977 | locus YMR125W, strain sto1, stronger effect = lower value 1.02 | locus YMR129W, stronger effect = lower value 0.967 | locus YMR205C, strain PFK2, stronger effect = lower value 1.01 | locus YMR231W, strain pep5, stronger effect = lower value 0.966 | locus YNL071W, strain lat1, stronger effect = lower value 0.963 | locus YNL183C, strain NPR1, stronger effect = lower value 0.928 | locus YNL209W, strain ssb2, stronger effect = lower value 0.973 | locus YNL248C, strain rpa49, stronger effect = lower value 1.04 | locus YNL322C, strain KRE1 (second series), stronger effect = lower value 0.977 | locus YNR049C, strain mso1, stronger effect = lower value 0.969 | locus YOR001W, strain rrp6, stronger effect = lower value 0.923 | locus YOR070C, strain gyp1, stronger effect = lower value 1 | locus YOR080W, strain dia2, stronger effect = lower value 0.96 | locus YOR083W, strain WHI5, stronger effect = lower value 1.04 | locus YOR106W, strain vam3, stronger effect = lower value 1.03 | locus YOR231W, strain MKK1, stronger effect = lower value 0.952 | locus YOR265W, strain rbl2, stronger effect = lower value 0.987 | locus YOR270C, strain vph1, stronger effect = lower value 1.06 | locus YOR290C, strain snf2, stronger effect = lower value 1.01 | locus YPL051W, strain arl3, stronger effect = lower value 1.01 | locus YPL078C, strain atp4, stronger effect = lower value 1.04 | locus YPL106C, strain sse1, stronger effect = lower value 0.931 | locus YPL240C, strain hsp82, stronger effect = lower value 0.963 | locus YPL256C, strain CLN2, stronger effect = lower value 0.942

Nc1ncnc2c1ncn2C1OC2COP(O)(=S)O[C@@H]2[C@@H]1O (some centres undefined)
inactive: locus YAL013W, strain DEP1, stronger effect = lower value 1.01 | locus YAL040C, strain CLN3, stronger effect = lower value 1.01 | locus YDR150W, strain NUM1, stronger effect = lower value 1.02 | locus YDR363W, strain ESC2, stronger effect = lower value 0.99 | locus YER002W, strain NOP16, stronger effect = lower value 0.989 | locus YGR078C, strain PAC10, stronger effect = lower value 1 | locus YJR075W, strain HOC1, stronger effect = lower value 0.997 | locus YNL128W, strain TEP1, stronger effect = lower value 1.01 | locus YNL153C, strain GIM3, stronger effect = lower value 1.03 | locus YNL175C, strain NOP13, stronger effect = lower value 1.03 | locus YNL197C, strain WHI3, stronger effect = lower value 1.02 | locus YNL224C, strain SQS1, stronger effect = lower value 1.02 | locus YOR083W, strain WHI5 (second series), stronger effect = lower value 0.997 | locus YPL241C, strain CIN2, stronger effect = lower value 1.01
